# Source: the supplement of paper PMC3334620
# In all, about 33,000 sequences were measured (“E-score (-0.5 to 0.5)”: median about -0.04, highest 2% from about 0.36 on). The full list was thinned out, with the highest values kept by preference.
# Target: T1, Hmlalpha2 (UniProt P0CY09)
# T1 sequence: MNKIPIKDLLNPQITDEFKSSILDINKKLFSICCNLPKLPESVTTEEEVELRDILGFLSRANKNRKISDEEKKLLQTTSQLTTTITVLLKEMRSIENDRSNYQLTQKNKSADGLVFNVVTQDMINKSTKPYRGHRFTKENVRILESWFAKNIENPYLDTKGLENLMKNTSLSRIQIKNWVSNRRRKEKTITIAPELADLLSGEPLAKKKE
# Assay: PBM E-score (8-mer binding enrichment) (E-score (-0.5 to 0.5)); higher = stronger / more preferred TF binding
# Details: protein concentration: 200 nM; construct: GST-full length
# Method in brief: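 For each ungapped eight-base word taken together with its reverse complement, the Universal PBM Analysis Suite assigned an E-score. Binding data came from GST-tagged yeast transcription factors, applied at about 100-200 nM, on universal all-10-mer Agilent arrays made double-stranded by primer extension. Fluorescent anti-GST marked bound protein, and scans were normalised with masliner.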
row,Sequence,PBM E-score
1,GAGTAGAC,-0.0398
2,CTATGTTA,0.414
3,GTCATGGA,-0.188
4,CTACACAG,0.421
5,TGTTAACA,0.426
6,AAATGTAA,0.394
7,CCGTTCCG,-0.225
8,ACCCCTAT,-0.208
9,GGCTTGAC,-0.093
10,CGTTTACC,0.0999
11,AGAATACG,0.192
12,CTGTGTCA,0.0766
13,ATGTAACA,0.454
14,TCACACAA,0.23
15,TCAGGGCA,-0.0208
16,AGTTTACC,0.075
17,GTTTTAAA,0.22
18,CTGGCGAA,-0.103
19,GTTAAACA,0.375
20,GGTGTAAA,0.351
21,CCTTCAAC,0.058
22,TACACACA,0.43

row,Sequence,PBM E-score
1,ACGACCCC,-0.127
2,ACTCCACA,0.0494
3,CTGTTACA,0.281
4,AATGGAGT,-0.0239
5,GCATGATA,0.116
6,GCTGCAGC,-0.305
7,CGCTAAAC,0.0834
8,CACATGGA,0.197
9,GACACATA,0.26
10,CGTGTGCA,0.0955
11,CGTGTCGC,0.214
12,TCATACAA,0.0397
13,GAGTATAA,0.169
14,GCGTACAC,0.247
15,TTGTACAA,0.442
16,ACCAAATA,0.191
17,CGTTGTAA,0.368
18,ATGTATCC,0.294
19,CACATTAG,-0.078
20,ATGTGTAG,0.349
21,AGCTTGTC,0.133
22,ATTGCGTA,0.296

row,Sequence,PBM E-score
1,ATGGTATA,0.178
2,GAGTTCGC,-0.169
3,ACACGGAG,0.315
4,AACACGGA,0.374
5,AGTTCTCA,0.0389
6,GTTGCGAA,0.0227
7,CACACAAC,0.27
8,TATCTAAA,0.141
9,CTCAGAGA,-0.0918
10,AGTATGTC,0.201
11,ATGCTGGC,0.0473
12,GAGGATCA,-0.143
13,ATGCGTAA,0.375
14,CTCGTAAG,0.172
15,ACACGTGA,0.318
16,TATGTTGA,0.364
17,GATATACA,0.339
18,ATTGTACC,0.0764
19,ACATGTCT,0.305
20,AAGTATTG,0.0978
21,AGCGTTAA,0.0425
22,AAAACATC,0.311

row,Sequence,PBM E-score
1,CTGATTAC,0.369
2,ATCAACAG,0.136
3,AAATACAG,0.172
4,AACGAACC,0.036
5,AACTGCAC,0.0702
6,CTGTAATA,0.286
7,GCTAGCGA,-0.117
8,CGTTTACA,0.452
9,GCCTGTTA,0.139
10,TCTACACA,0.445
11,CGAAGATA,-0.04
12,AATGTACA,0.366
13,GCATAACA,0.307
14,AACATGAG,0.379
15,GCCCCTCC,-0.277
16,AAGAGGCA,-0.184
17,GTACCCTA,-0.0877
18,CGATTACG,0.274
19,ATACTATC,0.0717
20,ATAAGCAG,-0.00191
21,ATATTGGG,-0.261
22,TATGTTAA,0.459

row,Sequence,PBM E-score
1,AGACGCCT,-0.0767
2,CAATAACA,0.239
3,GTTTTATA,0.144
4,ACCAGAGA,-0.144
5,ACGTGTAG,0.429
6,GGGTAACA,0.17
7,ACTTGAGG,-0.203
8,GACACGGA,0.224
9,AGTACACG,0.437
10,ATACACAG,0.408
11,ATGTAACC,0.304
12,ACCAAAGG,-0.219
13,GAGCTATA,-0.0673
14,CGGCCTAG,-0.322
15,AGTTTACG,0.278
16,AGCGTGTA,0.472
17,CATGTGTC,0.152
18,CATGTCGA,0.386
19,ACATGAGA,0.406
20,AAACCGAG,-0.204
21,GTGGCTGA,-0.248
22,CAGCGACG,-0.0401
